From PubChem BioAssay
Compounds with a hit are over-represented: about 2.9% of the library has one in this group of screens.
HSF-1 act – increases HSF-1 driven luciferase reporter signal. activation, % at 9 µM. 300,000 tested, 1.7% active. NIH3T3-HGL HSF-1 luciferase reporter, MG132, 8 h; 100% = twice DMSO control signal. AID 504408;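 active means mean replicate activation of at least 50% with a set share of replicates each reaching 50%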;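 further: 0% = median of the neutral control wells and 100% = twice that signal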
S1P4 antag – blocks the human S1P4 receptor. inhibition, % at 4.98 µM. O95977. 220,000 tested, 0.26% active. S1P4-expressing cells, antagonist mode, reporter read-out; in the data active means inhibition above about 29%;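 further: 0% = wells stimulated with agonist and 100% = vehicle wells without agonist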
Target sequence (O95977 whole entry, looked up): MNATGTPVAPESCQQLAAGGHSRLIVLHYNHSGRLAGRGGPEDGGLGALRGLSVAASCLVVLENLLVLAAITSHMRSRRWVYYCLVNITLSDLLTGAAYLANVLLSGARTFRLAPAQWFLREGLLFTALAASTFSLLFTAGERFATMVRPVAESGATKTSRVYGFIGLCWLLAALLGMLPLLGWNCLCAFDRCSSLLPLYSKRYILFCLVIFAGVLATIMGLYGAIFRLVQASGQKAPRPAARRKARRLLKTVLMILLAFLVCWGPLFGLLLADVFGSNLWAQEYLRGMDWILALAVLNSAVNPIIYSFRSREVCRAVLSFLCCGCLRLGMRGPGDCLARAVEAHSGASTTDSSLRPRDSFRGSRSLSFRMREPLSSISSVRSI
Hsp70 activator – switches on Hsp70 transcription; activation, % at 10 µM; AID 1203; 200,000 tested, 0.04% active; HeLa Hsp70 promoter luciferase reporter, luminescence; scaled: vehicle 0, proteasome-inhibitor control 100%;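 active means activation above the mean across all tested compounds plus 3 SD, cutoff set per campaign, cut at about 5.5% in these data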;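 further: 100% = MG132 at 30 µM as the positive control and 0% = DMSO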
S1P4 ag – agonists of human S1P4 receptor; 220,000 tested, 0.35% active; activation, % at 4.98 µM; S1P4-expressing cell line, agonist reporter assay; in the data active means activation above about 11%;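 further: 0% = DMSO vehicle and 100% = reference agonist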
HSF1 inhib – HSF1 inhibition | AID 2098 | 300,000 tested, 0.77% active | activity change, negative = inhibition, % at 7.5 µM (by protocol) | NIH3T3-HGL HSE-luciferase, MG132-induced, luminescence 8 h; stronger effect = lower value;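 active means more than half of replicate wells show activity change below -50%, luminescence cut by over half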;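 further: luciferase reports HSF-1 transcriptional activity via heat shock element; 0% = median of DMSO wells and -100% = zero luminescence signal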
S1P3 antagonist – antagonists of human S1P3 receptor; inhibition, % at 4.98 µM; CHO S1P3 NFAT-BLA reporter, FRET fluorescence, antagonist mode; Q99500; 170,000 tested, 0.27% active;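 active means inhibition above the plate cutoff, the mean inhibition of test wells on that plate plus 3 SD, cut at about 28% in these data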;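 further: cells challenged with S1P at its EC80 of 0.8 µM; blue over green emission ratio from cleaved BLA substrate after 4 h stimulation; 0% = S1P-stimulated wells and 100% = unstimulated DMSO-only wells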
S1P4 agonist cf – confirmation of human S1P4 receptor agonists. shares compounds with S1P4 ag. S1P4 agonist cell-based reporter assay. activation, % at 4.98 µM. 740 tested, 7% active. AID 1523; in the data active means activation above about 12%;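 further: 0% = vehicle and 100% = full reference agonist response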
S1P1 agonist – human S1P1 agonism as S1P4 agonist counter-screen. shares compounds with S1P4 ag. S1P1 agonist cell-based assay, activation. activation, % at 4.98 µM. 740 tested, 4% active. AID 1563; in the data active means activation above about 21%;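 further: 0% = vehicle wells and 100% = reference agonist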
* hit, by the source's call; / = not tested or not shown.

SMILES	HSF-1 act	S1P4 antag	Hsp70 activator	S1P4 ag	HSF1 inhib	S1P3 antagonist	S1P4 agonist cf	S1P1 agonist
Cc1ocnc1C(=O)Nc1ccc(Cl)cc1	44.5	-21.2	0.4	-0.7	23.7	-2.1	/	/
CCOc1cc(N2CCOCC2)c(OCC)cc1NC(=O)c1ccc(C)cc1	11.6	-6.0	-0.3	155.0*	-6.5	-3.5	-2.0	-0.5
c1coc(-c2nn3c(-c4ccco4)nnc3s2)c1	43.1	-2.0	-0.1	1.7	12.8	9.2	/	/
O=C(CCc1nnc(C2(c3ccc(Cl)cc3)CCC2)o1)N1CCCC(O)C1 (stereo unspecified)	-4.3	/	/	/	-3.6	/	/	/
Cc1ccccc1OCC(=O)NC(=S)Nc1ccc(N2CCOCC2)c(Cl)c1	-8.4	-23.7	-0.2	2.2	-2.5	/	/	/
COC(C[C@H]1O[C@H]1[C@@H](O)[C@H](C)OCc1ccccc1)OC	5.7	/	/	/	4.3	/	/	/
CC(C)N1C(=O)N(c2cccc(Cl)c2)C(C)(O)CC1(C)C (stereo unspecified)	-3.0	/	/	/	-1.1	/	/	/
N/C(CCS(=O)(=O)c1ccc(Cl)cc1)=N\OC(=O)c1ccc(Cl)cc1	21.0	15.8	/	102.7*	-4.7	-2.5	-0.7	-3.7
CCC1(C(=O)OC)CCc2c(cc(OC)c3ccccc23)C1=O (stereo unspecified)	12.4	-23.2	/	12.7*	-7.3	2.2	-2.7	-0.4
COc1ccccc1C(=O)NC(=S)Nc1ccc(N2CCOCC2)c(Cl)c1	-11.5	-4.8	-0.3	35.6*	0.2	-16.2	1.9	81.1*
COc1ccc(NC(=O)CSc2nc(C)cs2)c(OC)c1	21.8	5.4	-0.2	73.9*	2.0	-5.7	-2.8	1.4
Cc1cc2c3c([nH]c2cc1S(=O)(=O)N1CCC2(CC1)OCCO2)CCCC3=O	-7.3	/	/	/	5.6	/	/	/
CC(CCc1ccccc1)NC(=O)COC(=O)c1ccc([N+](=O)[O-])cc1 (stereo unspecified)	-6.8	/	/	/	-1.3	/	/	/
COc1ccc(Cl)cc1N(CC(=O)NCC(C)C)S(=O)(=O)c1ccc(C)c([N+](=O)[O-])c1	-12.4	-11.1	-0.2	25.3*	-3.9	3.9	-2.4	-5.1
CCCCCn1cnc2sc(CC)cc2c1=O	47.4	-10.8	-0.1	-0.2	34.2	1.1	/	/
COc1ccc(CNc2cc(C)nc3ccc(OC)cc23)cc1	6.2	/	/	/	-4.2	/	/	/
O=C(O)c1ccc(N/N=C/c2ccc(-c3ccc(Cl)cc3Cl)o2)cc1	15.7	-10.1	/	15.9*	7.1	2.4	6.8	26.3*
COC(=O)Nc1ccc(S(=O)(=O)N2CCCC(C(=O)N3CCOCC3)C2)cc1 (stereo unspecified)	2.0	6.5	/	0.8	-3.2	-9.4	/	/
Nc1nc2c(s1)COc1ccccc1-2	2.1	-22.9	0.1	-0.9	6.0	-22.7	/	/
COc1cccc(NC(C(=O)Nc2cccc(C(C)=O)c2)c2ccccc2)c1 (stereo unspecified)	7.0	-14.9	-0.5	13.9*	9.1	-5.8	-2.4	2.2
CCc1cc2c(=O)[nH]c(N3CCCC3)nc2s1	2.3	-13.5	-0.2	1.9	12.8	-7.0	/	/
CN1CCN(C(=O)C(N)Cc2ccccc2)CC1 (stereo unspecified)	4.5	4.3	-0.3	18.4*	6.2	-6.7	-2.1	-1.2
O=c1cc(-c2ccccc2Cl)oc2c(NS(=O)(=O)c3cccs3)ccc(O)c12	33.7	/	/	/	9.7	/	/	/
CCc1ccc(NC(=O)N(CCN2CCOCC2)C2CCN(C(C)=O)CC2)cc1	-4.7	-16.7	-0.4	16.2*	-10.1	4.2	-1.8	1.9
Cc1nnc(-c2ccc(Oc3ccc(Br)cc3)c([N+](=O)[O-])c2)o1	-4.3	-16.7	-0.3	1.7	-14.0	8.9	/	/
SMILES	HSF-1 act	S1P4 antag	Hsp70 activator	S1P4 ag	HSF1 inhib	S1P3 antagonist	S1P4 agonist cf	S1P1 agonist
CC(Nc1cccnc1)=C(C#N)C#N	4.7	-7.9	-0.4	11.9*	2.0	-3.6	-2.7	15.4
Cc1cc(C)nc(SCC(=O)N/N=C/c2cccs2)n1	-1.4	-18.5	-0.3	-1.2	-17.7	2.2	/	/
O=C(CN1c2ccccc2Sc2ccccc21)NNC(=S)Nc1ccc(Cl)cc1	31.1	1.5	/	94.1*	11.2	-5.3	-1.5	-3.7
CCCn1c(N)c(N(CCOC)C(=O)c2ccc(F)cc2F)c(=O)[nH]c1=O	-5.3	/	/	/	2.5	/	/	/
COc1cc(Br)cc(C=Nc2cccc(C(F)(F)F)c2)c1O	-51.2	-15.3	-0.5	13.5*	-32.0	-5.8	0.0	1.9
CC(=O)NN1C(=O)c2ccc(Oc3ccc4c(c3)C(=O)N(NC(C)=O)C4=O)cc2C1=O	8.8	-10.9	0.1	22.7*	1.2	-9.5	-2.0	0.5
CCNC(=S)NNC(=O)c1cc(C)nc2ccccc12	2.7	-4.8	-0.3	43.7*	0.9	-7.9	-1.2	2.0
Nn1c(SCC(=O)Nc2cccc(F)c2)nnc1C1CCCCC1	/	-4.3	0.3	17.9*	/	1.2	-0.9	7.2
CCN(CC)c1ccc(-c2n[nH]c(=S)n2-c2ccccc2)cc1	-2.9	-17.4	0.1	12.1*	9.6	1.4	-0.8	0.3
Cn1cnc2cc(NC(=O)c3ccco3)ccc21	21.0	6.4	0.1	61.2*	6.7	-1.4	-1.6	-9.0
Cc1cc(C)c(C)c(S(=O)(=O)N2CCN(CC(=O)NC(=O)NCc3ccccc3)CC2)c1C	6.2	-9.8	-0.3	-1.0	-1.1	/	/	/
Clc1ccc(/C=C\c2nccc3c2[nH]c2ccccc23)cc1	21.4	-21.1	0.3	22.7*	25.4	-76.4	24.9*	84.1*
COc1cc(CC(=O)Nc2cccc(SC)c2)cc(OC)c1OC	5.2	-11.3	-0.3	44.6*	-0.4	0.0	-1.2	-2.6
C/C(CC(=O)Nc1ccc(F)cc1)=N\NC(=O)Cc1csc(N)n1	24.8	-4.2	-0.3	0.4	11.8	1.8	/	/
NS(=O)(=O)c1ccc(CCNC(=O)CCCC2=NS(=O)(=O)c3ccccc3N2)cc1	-3.7	-4.6	0.0	17.3*	-1.7	-34.5	-1.4	-1.8
CC(=O)Nc1ccc(S(=O)(=O)n2nc(-c3ccc(C)cc3)nc2N)cc1	8.0	0.2	-0.1	20.5*	4.6	5.5	-1.3	0.2
Cc1cc(Oc2ccc(-c3nnc(-c4ccccc4)o3)cc2[N+](=O)[O-])ccc1Cl	11.8	-1.7	-0.3	13.8*	-10.2	11.0	-0.7	1.6
Cc1ccc(Cl)cc1NC(=O)CN1CCOCC1	13.4	/	/	/	0.6	/	/	/
C/C(CC(=O)Nc1ccc(Br)cc1)=N\NC(=O)Cc1csc(N)n1	34.4	12.5	/	101.4*	14.5	-0.5	-1.8	-1.0
